Measurements reported in PMC11062922 (Nature Chemical Biology, 2023).
Read-outs that look alike come from different tables or passages of the source.

Legend:
PRKD3 = details: read-out: apparent Kd, n = 1
Q6ZSR9 = Q6ZSR9 (human, UniProt Q6ZSR9); details: read-out: apparent Kd, n = 1
Sequence of Q6ZSR9 (Q6ZSR9 whole entry, looked up): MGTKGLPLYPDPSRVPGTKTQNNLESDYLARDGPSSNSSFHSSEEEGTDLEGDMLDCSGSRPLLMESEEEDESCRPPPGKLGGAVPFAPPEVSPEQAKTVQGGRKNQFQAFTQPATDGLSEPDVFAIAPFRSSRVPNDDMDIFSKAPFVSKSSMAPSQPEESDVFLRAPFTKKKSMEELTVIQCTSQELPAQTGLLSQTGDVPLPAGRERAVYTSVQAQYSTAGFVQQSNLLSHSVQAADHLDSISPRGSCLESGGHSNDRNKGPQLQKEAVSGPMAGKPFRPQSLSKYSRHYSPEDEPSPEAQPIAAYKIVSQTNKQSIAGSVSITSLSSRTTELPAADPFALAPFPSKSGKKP

Substance Lestaurtinib has a potency estimated from few doses (PRKD3; compound concentrations:100 nM and 1000 nM (sheet 'Lestaurtinib' of Supplementary Table 1),run:Lestaurtinib_02766_R2,Plate:MR027) of 0.0746 µM, a potency estimated from few doses (PRKD3; compound concentrations:100 nM and 1000 nM (sheet 'Lestaurtinib' of Supplementary Table 1),run:Lestaurtinib_02768_R3,Plate:MR028) of 0.0591 µM and a potency estimated from few doses (PRKD3; compound concentrations:100 nM and 1000 nM (sheet 'Lestaurtinib' of Supplementary Table 1),run:Lestaurtinib_02795_R2,Plate:MR022) of 0.0798 µM. It also gave a potency estimated from few doses (PRKD3; compound concentrations:100 nM and 1000 nM (sheet 'Lestaurtinib' of Supplementary Table 1),run:Lestaurtinib_02802_R1,Plate:MR029) of 0.0831 µM, a potency estimated from few doses (PRKD3; compound concentrations:100 nM and 1000 nM (sheet 'Lestaurtinib' of Supplementary Table 1),run:Lestaurtinib_02802_R3,Plate:MR029) of 0.0827 µM and a potency estimated from few doses (PRKD3; compound concentrations:100 nM and 1000 nM (sheet 'Lestaurtinib' of Supplementary Table 1),run:Lestaurtinib_02896_R1,Plate:MR030) of 0.0618 µM. For the same substance, the potency estimated from few doses (PRKD3; compound concentrations:100 nM and 1000 nM (sheet 'Lestaurtinib' of Supplementary Table 1),run:Lestaurtinib_02896_R2,Plate:MR030) was 0.0806 µM, the potency estimated from few doses (PRKD3; compound concentrations:100 nM and 1000 nM (sheet 'Lestaurtinib' of Supplementary Table 1),run:Lestaurtinib_02896_R3,Plate:MR030) was 0.0922 µM and the potency estimated from few doses (PRKD3; compound concentrations:100 nM and 1000 nM (sheet 'Lestaurtinib' of Supplementary Table 1),run:Lestaurtinib_03172_R3,Plate:MR031) was 0.0901 µM. For the same substance, the potency estimated from few doses (PRKD3; compound concentrations:100 nM and 1000 nM (sheet 'Lestaurtinib' of Supplementary Table 1),run:Lestaurtinib_03252_R1,Plate:MR032) was 0.0434 µM, the potency estimated from few doses (PRKD3; compound concentrations:100 nM and 1000 nM (sheet 'Lestaurtinib' of Supplementary Table 1),run:Lestaurtinib_03252_R2,Plate:MR032) was 0.0306 µM and the potency estimated from few doses (PRKD3; compound concentrations:100 nM and 1000 nM (sheet 'Lestaurtinib' of Supplementary Table 1),run:Lestaurtinib_03260_R2,Plate:MR033) was 0.0967 µM. It also gave a potency estimated from few doses (PRKD3; compound concentrations:100 nM and 1000 nM (sheet 'Lestaurtinib' of Supplementary Table 1),run:Lestaurtinib_03260_R3,Plate:MR033) of 0.0912 µM, a potency estimated from few doses (Q6ZSR9; compound concentrations:100 nM and 1000 nM (sheet 'Lestaurtinib' of Supplementary Table 1),run:Lestaurtinib_02339_R1,Plate:MR001) of 0.0789 µM and a potency estimated from few doses (Q6ZSR9; compound concentrations:100 nM and 1000 nM (sheet 'Lestaurtinib' of Supplementary Table 1),run:Lestaurtinib_02339_R3,Plate:MR001) of 0.0488 µM. It also gave a potency estimated from few doses (Q6ZSR9; compound concentrations:100 nM and 1000 nM (sheet 'Lestaurtinib' of Supplementary Table 1),run:Lestaurtinib_02364_R1,Plate:MR002) of 0.0685 µM, a potency estimated from few doses (Q6ZSR9; compound concentrations:100 nM and 1000 nM (sheet 'Lestaurtinib' of Supplementary Table 1),run:Lestaurtinib_02364_R2,Plate:MR002) of 0.0681 µM and a potency estimated from few doses (Q6ZSR9; compound concentrations:100 nM and 1000 nM (sheet 'Lestaurtinib' of Supplementary Table 1),run:Lestaurtinib_02364_R3,Plate:MR002) of 0.0786 µM. The potency estimated from few doses (Q6ZSR9; compound concentrations:100 nM and 1000 nM (sheet 'Lestaurtinib' of Supplementary Table 1),run:Lestaurtinib_02367_R1,Plate:MR003) was 0.0627 µM, the potency estimated from few doses (Q6ZSR9; compound concentrations:100 nM and 1000 nM (sheet 'Lestaurtinib' of Supplementary Table 1),run:Lestaurtinib_02367_R2,Plate:MR003) was 0.0667 µM and the potency estimated from few doses (Q6ZSR9; compound concentrations:100 nM and 1000 nM (sheet 'Lestaurtinib' of Supplementary Table 1),run:Lestaurtinib_02367_R3,Plate:MR003) was 0.0788 µM. It also gave a potency estimated from few doses (Q6ZSR9; compound concentrations:100 nM and 1000 nM (sheet 'Lestaurtinib' of Supplementary Table 1),run:Lestaurtinib_02381_R1,Plate:MR004) of 0.0694 µM, a potency estimated from few doses (Q6ZSR9; compound concentrations:100 nM and 1000 nM (sheet 'Lestaurtinib' of Supplementary Table 1),run:Lestaurtinib_02381_R2,Plate:MR004) of 0.0646 µM and a potency estimated from few doses (Q6ZSR9; compound concentrations:100 nM and 1000 nM (sheet 'Lestaurtinib' of Supplementary Table 1),run:Lestaurtinib_02407_R1,Plate:MR005) of 0.0623 µM. It also gave a potency estimated from few doses (Q6ZSR9; compound concentrations:100 nM and 1000 nM (sheet 'Lestaurtinib' of Supplementary Table 1),run:Lestaurtinib_02407_R2,Plate:MR005) of 0.0719 µM, a potency estimated from few doses (Q6ZSR9; compound concentrations:100 nM and 1000 nM (sheet 'Lestaurtinib' of Supplementary Table 1),run:Lestaurtinib_02407_R3,Plate:MR005) of 0.0685 µM and a potency estimated from few doses (Q6ZSR9; compound concentrations:100 nM and 1000 nM (sheet 'Lestaurtinib' of Supplementary Table 1),run:Lestaurtinib_02422_R1,Plate:MR006) of 0.0724 µM. For the same substance, the potency estimated from few doses (Q6ZSR9; compound concentrations:100 nM and 1000 nM (sheet 'Lestaurtinib' of Supplementary Table 1),run:Lestaurtinib_02422_R2,Plate:MR006) was 0.0206 µM, the potency estimated from few doses (Q6ZSR9; compound concentrations:100 nM and 1000 nM (sheet 'Lestaurtinib' of Supplementary Table 1),run:Lestaurtinib_02437_R2,Plate:MR007) was 0.0556 µM and the potency estimated from few doses (Q6ZSR9; compound concentrations:100 nM and 1000 nM (sheet 'Lestaurtinib' of Supplementary Table 1),run:Lestaurtinib_02437_R3,Plate:MR007) was 0.00966 µM. The potency estimated from few doses (Q6ZSR9; compound concentrations:100 nM and 1000 nM (sheet 'Lestaurtinib' of Supplementary Table 1),run:Lestaurtinib_02438_R3,Plate:MR008) was 0.0748 µM, the potency estimated from few doses (Q6ZSR9; compound concentrations:100 nM and 1000 nM (sheet 'Lestaurtinib' of Supplementary Table 1),run:Lestaurtinib_02443_R1,Plate:MR009) was 0.0516 µM and the potency estimated from few doses (Q6ZSR9; compound concentrations:100 nM and 1000 nM (sheet 'Lestaurtinib' of Supplementary Table 1),run:Lestaurtinib_02443_R2,Plate:MR009) was 0.0627 µM. For the same substance, the potency estimated from few doses (Q6ZSR9; compound concentrations:100 nM and 1000 nM (sheet 'Lestaurtinib' of Supplementary Table 1),run:Lestaurtinib_02443_R3,Plate:MR009) was 0.0778 µM, the potency estimated from few doses (Q6ZSR9; compound concentrations:100 nM and 1000 nM (sheet 'Lestaurtinib' of Supplementary Table 1),run:Lestaurtinib_02473_R1,Plate:MR010) was 0.0784 µM and the potency estimated from few doses (Q6ZSR9; compound concentrations:100 nM and 1000 nM (sheet 'Lestaurtinib' of Supplementary Table 1),run:Lestaurtinib_02473_R2,Plate:MR010) was 0.061 µM. For the same substance, the potency estimated from few doses (Q6ZSR9; compound concentrations:100 nM and 1000 nM (sheet 'Lestaurtinib' of Supplementary Table 1),run:Lestaurtinib_02473_R3,Plate:MR010) was 0.0357 µM, the potency estimated from few doses (Q6ZSR9; compound concentrations:100 nM and 1000 nM (sheet 'Lestaurtinib' of Supplementary Table 1),run:Lestaurtinib_02482_R2,Plate:MR011) was 0.0766 µM and the potency estimated from few doses (Q6ZSR9; compound concentrations:100 nM and 1000 nM (sheet 'Lestaurtinib' of Supplementary Table 1),run:Lestaurtinib_02482_R3,Plate:MR011) was 0.0656 µM. For the same substance, the potency estimated from few doses (Q6ZSR9; compound concentrations:100 nM and 1000 nM (sheet 'Lestaurtinib' of Supplementary Table 1),run:Lestaurtinib_02487_R1,Plate:MR012) was 0.0717 µM, the potency estimated from few doses (Q6ZSR9; compound concentrations:100 nM and 1000 nM (sheet 'Lestaurtinib' of Supplementary Table 1),run:Lestaurtinib_02487_R2,Plate:MR012) was 0.0666 µM and the potency estimated from few doses (Q6ZSR9; compound concentrations:100 nM and 1000 nM (sheet 'Lestaurtinib' of Supplementary Table 1),run:Lestaurtinib_02487_R3,Plate:MR012) was 0.0812 µM.
